Among the data in PubChem BioAssay (EPA / NIEHS) are outcome and AC50 values, retold here.

More than one record can exist for a structure, and the calls need not agree. Active and inactive are the calls of the source. Rule for the calls: active = hit-call score of the fitted dose curve at least 0.9, where 1 is the maximum; inactive = score below 0.9.

Read-out in this test: Collagen IV, COL4A1 (gene 1282)
Kind of test: BSK_MyoF_CollagenIV: BioMAP Diversity Plus: MyoF Assay for Collagen IV Biomarker Activity (AID 2284247). Conditions: primary human lung fibroblasts. The method, then: BSK_MyoF is a cell-based, multiplexed-readout assay that uses lung fibroblasts, […], with measurements taken at 24 hours after chemical dosing in a microplate: 96-well plate.BSK_MyoF_CollagenIV is an assay component measured in the BSK_MyoF assay. It measures Collagen IV antibody related to regulation of gene expression using ELISA technology.Data from the assay component BSK_MyoF_CollagenIV was analyzed at the endpoint, BSK_MyoF_CollagenIV, in the positive analysis fitting direction relative to DMSO as the negative control and baseline of activity. Using a type of binding reporter, gain or loss-of-signal activity can be used to understand protein changes. To generalize the intended target to other relatable targets, this assay endpoint is annotated to the 'cell adhesion molecules' intended target family, where the subfamily is 'collagen'.
The levels of cell surface (or secreted, indicated by the prefix "s") biomarker endpoints were measured by ELISA. Overt cytotoxicity to cells in confluent adherent cultures (all systems other than the BT system) was assessed by measuring total protein levels using sulforhodamine B (SRB) staining in parallel cultures at the time of biomarker measurements, indicated as SRB endpoints. For proliferation assays for adherent cell types, individual cell types are cultured at sub-confluence and relative cell numbers quantified by SRB staining at time points optimized for each system (48 h: 3C and CASM3C systems; 72 h: BT and HDF3CGF systems; 96 h: SAg system). SRB was performed by staining cells with 0.1% SRB after fixation with 10% TCA and reading wells at 560 nm.Viability and proliferation of PBMC (T cells) was quantified by Alamar Blue reduction for the SAg and BT systems. For PBMC viability (referred to as PBMC Cytotoxicity within the assay endpoint names), cells were plated (75,000/well in a 96-well plate) and then chemical samples added for 1 h before addition of activators, SEB and TSST-1 (20 ng/mL final concentration each). Cells were incubated for 90 h. Then, Alamar Blue (20 uL/well) (Invitrogen, Cat DAL1100) was added for 6 h, and the plates were read with a fluorescence microplate reader at 546/580 nm (excitation/emission). For PBMC proliferation, cells were plated and activated as above but incubated for only 16 h prior to addition of Alamar Blue. Plates were read after 6 h.
On to `O=P(O)(O)CCC(F)(F)C(F)(F)C(F)(F)C(F)(F)C(F)(F)C(F)(F)C(F)(F)C(F)(F)F`, for which the result was inactive.
Consider `Clc1ccc(Nc2nnc(Cc3ccncc3)c3ccccc23)cc1`, for which the result was inactive.
Turning to `O=C(O)CCC(F)(F)C(F)(F)C(F)(F)C(F)(F)C(F)(F)F`, the result was inactive.
Regarding `C=CC(=C)CC/C=C(\C)CCC=C(C)C`, the outcome was inactive.
For the compound `O=C(NCc1ncc(C(F)(F)F)cc1Cl)c1c(Cl)cccc1Cl`, the result was inactive.
As for `OCC(F)(F)C(F)(F)C(F)(F)C(F)(F)C(F)(F)C(F)(F)C(F)(F)C(F)(F)C(F)(F)C(F)(F)C(F)(F)F`, the result was inactive.
What is called AC50 is the concentration giving half of the maximal activity seen. For the compound `O=C(CC(=O)C(F)(F)C(F)(F)C(F)(F)F)c1cccs1`, the result was inactive and the AC50 is 8.25 µM (active).
Regarding `Cc1ccc(N=Nc2c(O)ccc3ccccc23)c(C)c1`, the outcome was inactive.
For `O=C(O)CCC(F)(F)C(F)(F)C(F)(F)C(F)(F)C(F)(F)C(F)(F)F`, the outcome was inactive.
On the same count and under the same terms, the result for `CC1=NN(c2ccccc2)C(=O)C1` reads “inactive”; that for `OCCN1CN(CCO)CN(CCO)C1`, “inactive”.
With `NC(=NCCCCCCN=C(N)/N=C(\N)Nc1ccc(Cl)cc1)/N=C(\N)Nc1ccc(Cl)cc1`, the AC50 was 8.69 µM (active).
On to `O=C(O)C(F)(F)OC(F)(F)C(F)(F)OC(F)(F)C(F)(F)OC(F)(F)C(F)(F)C(F)(F)C(F)(F)F`, for which the outcome was inactive.
For the compound `Cc1cccc2c1ccc1ccccc12`, the outcome was inactive.
As to `CN(Cc1cnc2nc(N)nc(N)c2n1)c1ccc(C(=O)N[C@@H](CCC(=O)O)C(=O)O)cc1`, the outcome was inactive.
For the compound `Oc1cc2ccccc2cc1O`, the result was inactive.
On the same count and under the same terms, to `COC1=CC(=O)C[C@@H](C)[C@]12Oc1c(Cl)c(OC)cc(OC)c1C2=O` belongs “inactive”; to `CN(CCO)S(=O)(=O)C(F)(F)C(F)(F)C(F)(F)C(F)(F)C(F)(F)C(F)(F)C(F)(F)C(F)(F)F`, “inactive”.
With `CN(C)c1ccc(C(=C2C=CC(=[N+](C)C)C=C2)c2ccccc2)cc1`, the AC50 was 1.55 µM (active).
Regarding `O=P(O)(O)CCC(F)(F)C(F)(F)C(F)(F)C(F)(F)C(F)(F)C(F)(F)F`, the outcome was inactive.
Still for that read-out and setting: the result for `O=S(=O)(O)C(F)(F)C(F)(F)C(F)(F)C(F)(F)C(F)(F)C(F)(F)C(F)(F)C(F)(F)C(F)(F)C(F)(F)F` reads “inactive”; that for `CCCCC(CC)C(=O)OCCOCCOCCOCCOC(=O)C(CC)CCCC` (centres undefined), “inactive”.
Regarding `COc1cccc(O)c1`, the outcome was inactive.
On to `O=C1OC2(c3ccccc31)c1cc(I)c(O)c(I)c1Oc1c2cc(I)c(O)c1I`, for which the AC50 is 3.8 µM (active).
The same measure, in the same setting: the result for `CC(C)(C)c1ccc(O)c(O)c1` reads 16 µM (active); that for `Cc1ccc(C(=O)c2ccccc2)cc1`, 20 µM (active).
Regarding `CCCCCCCCCCCCCCCCCC[N+](C)(C)Cc1ccccc1`, the result was inactive.
Regarding `C=CC(=O)OCCC(F)(F)C(F)(F)C(F)(F)C(F)(F)C(F)(F)C(F)(F)C(F)(F)C(F)(F)F`, the result was inactive.
Regarding `C[C@]12CC[C@@H]3c4ccc(O)cc4CC[C@H]3[C@@H]1C[C@@H](O)[C@@H]2O`, the result was inactive.
As to `COCN(COC)c1nc(N(COC)COC)nc(N(COC)COC)n1`, the outcome was inactive.
In the case of `CCCCCc1ccc(O)cc1`, the AC50 is 20 µM (active).
Consider `O=C(NO)c1ccccc1`, for which the result was inactive.
`COc1cc(OC)nc(NC(=O)NS(=O)(=O)Nc2ccccc2C(=O)N(C)C)n1`: the outcome was inactive.
Regarding `O=C1c2ccc(O)c(O)c2C(=O)c2c(O)ccc(O)c21`, the outcome was inactive.
As to `CC[N+](CC)(CC)Cc1ccccc1`, the result was inactive.
In the case of `C=CC(C)(CCC=C(C)C)OC(C)=O` (centres undefined), the outcome was inactive.
For the compound `C=COC(=O)C(C)(C)CCCCCC`, the AC50 is 29.7 µM (active).
For the compound `CCOC(=O)CN[C@@H](C(=O)N1CC[C@H]1C(=O)NCc1ccc(/C(N)=N/O)cc1)C1CCCCC1`, the result was inactive.
